Inconclusive results are not listed. Calls of active or inactive are those of the source. The call rests on the fitted dose curve; in most records, active means well fitted curve in the direction sought with a large enough effect; inconclusive means small, poorly fitted or top-dose-only effect, or another doubt; inactive means no such curve, though single readings can be large; an effect the other way counts as inactive or inconclusive.
Assays:
[1] = Confirmation and Secondary Assay for Modulators of Hemoglobin Beta Chain Splicing at IVS2 654 locus (AID 910); conditions: HeLa EGFP-654 splicing reporter, GFP fluorescence, 48 h; series mostly up to 38.3 µM;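 further: HeLa cells stably carrying EGFP split by mutant beta-globin IVS2-654 intron; per-well total GFP intensity by laser scanning cytometry after 2-day treatment; % of control where 0% means no effect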
Method in brief: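 Readout: per-well total peak green fluorescence (488 nm ex, 500–520 nm em) from objects 5–250 µm, reflecting correct splicing of an EGFP-654 reporter. Compounds were applied for 2 days at 37 °C to overnight-plated HeLa EGFP-654 cells; controls were DMSO and 500 nM IVS2-654 PNA.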

[2] = Confirmation and Secondary Assay for Modulators of Hemoglobin Beta Chain Splicing at IVS2 705 locus (AID 930); conditions: HeLa EGFP-705 splicing reporter, GFP fluorescence, 48 h; series mostly up to 38.3 µM;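 further: HeLa cells stably expressing the EGFP-705 splicing reporter; GFP fluorescence per well restored by corrected splicing of the IVS2-705 intron in EGFP; % of control where 0% means no effect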
Method in brief: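 Stable HeLa line with EGFP disrupted by mutant beta-globin intron 2 (705). Overnight attachment, then 2 days of compound at 37C, 5% CO2. Signal: peak GFP intensity summed over objects 5-250 µm.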

[3] = S16 Schwann cell PMP22 intronic element firefly luciferase assay (AID 624032); conditions: S16 rat Schwann cells, PMP22 element FLuc, 24 h; series mostly up to 57.5 µM;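 further: plate controls were DMSO for no effect and PTC124 positive control mean for full effect; nearly all actives have a fitted effect of over 30% in size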
Method in brief: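 Luciferase reporter of PMP22 intronic-element expression in stably transfected S16 rat Schwann cells, read by ONE-Glo luminescence after 24 h compound exposure at 37 C. Activity scaled between DMSO (0%) and positive-control PTC124; concentration-effect curves quality-classified.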

[4] = test system: DIV14; assay: qHTS profiling for inhibitors of Plasmodium falciparum proliferation (AID 504749);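 further: 0% = DMSO vehicle and full inhibition = artemisinin control; nearly all actives have a fitted effect of over 60% in size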; conditions: P. falciparum in erythrocytes, SYBR Green DNA, 72 h; series mostly up to 28.7 µM
Method in brief: (§1)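 Three-day growth assay of blood-stage parasites in erythrocytes (0.3% parasitemia, 2.5% hematocrit) at 37 C, 5% CO2, quantified by SYBR Green DNA staining after overnight detergent lysis.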

[5] = test system: ICS; assay: as above; conditions: P. falciparum in erythrocytes, SYBR Green DNA, 72 h; series mostly up to 28.7 µM
Method in brief: as §1

[6] = target: Rap guanine nucleotide exchange factor 3 (Homo sapiens) (UniProt O95398); assay: Confirmatory qHTS for antagonist of cAMP-regulated guanine nucleotide exchange factor 3 (EPAC1) (AID 1645880); conditions: EPAC1 Rap1B-BODIPY-GDP exchange, fluorescence; series mostly up to 115 µM;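 further: plate controls were DMSO only for no effect and full effect of the ATA control for full effect; nearly all actives have a fitted effect of over 55% in size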
Sequence of Rap guanine nucleotide exchange factor 3 (Homo sapiens) (O95398 whole entry, looked up): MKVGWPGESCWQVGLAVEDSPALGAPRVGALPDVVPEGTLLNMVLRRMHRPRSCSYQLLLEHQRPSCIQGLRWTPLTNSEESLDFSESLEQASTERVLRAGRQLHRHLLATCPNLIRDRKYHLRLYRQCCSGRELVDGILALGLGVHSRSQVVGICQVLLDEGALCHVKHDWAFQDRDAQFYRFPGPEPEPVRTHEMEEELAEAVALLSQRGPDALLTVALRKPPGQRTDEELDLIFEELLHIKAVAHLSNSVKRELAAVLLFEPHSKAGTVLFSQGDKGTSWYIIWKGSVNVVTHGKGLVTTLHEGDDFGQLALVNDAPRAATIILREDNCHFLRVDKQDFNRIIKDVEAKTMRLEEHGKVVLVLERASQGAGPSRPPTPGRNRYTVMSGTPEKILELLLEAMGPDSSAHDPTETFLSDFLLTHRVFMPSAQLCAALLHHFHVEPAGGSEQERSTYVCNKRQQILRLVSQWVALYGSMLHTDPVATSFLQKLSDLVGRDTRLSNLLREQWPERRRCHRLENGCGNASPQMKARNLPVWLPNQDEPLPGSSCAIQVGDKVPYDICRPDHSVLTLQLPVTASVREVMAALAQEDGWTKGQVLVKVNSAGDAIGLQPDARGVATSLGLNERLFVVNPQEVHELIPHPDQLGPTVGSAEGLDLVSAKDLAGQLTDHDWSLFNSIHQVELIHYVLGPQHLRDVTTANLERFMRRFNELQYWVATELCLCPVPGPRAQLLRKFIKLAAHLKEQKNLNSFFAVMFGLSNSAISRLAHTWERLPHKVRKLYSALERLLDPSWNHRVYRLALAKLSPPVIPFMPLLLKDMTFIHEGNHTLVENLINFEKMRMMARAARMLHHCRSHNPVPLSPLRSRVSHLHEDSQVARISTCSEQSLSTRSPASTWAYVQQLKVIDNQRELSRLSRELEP
Method in brief: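 Nucleotide exchange uses 100 nM EPAC1, 250 nM RAP1B-BODIPY-GDP and 50 uM GDP, with compounds in a concentration-titration series. After 5 min at room temperature, fluorescence (480 nm ex/540 nm em) is read every 5 min for 30 min. Data are normalized to control ATA and DMSO.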

[7] = target: Rap guanine nucleotide exchange factor 3 (Homo sapiens) (UniProt O95398); assay: Confirmatory qHTS for agonist of cAMP-regulated guanine nucleotide exchange factor 3 (EPAC1) (AID 1645881); conditions: EPAC1 Rap1B BODIPY-GDP exchange fluorescence, 100% = cAMP control response; series mostly up to 154 µM;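 further: EPAC1 catalysed release of BODIPY-GDP from Rap1B seen as fluorescence loss; nearly all actives have a fitted effect of over 75% in size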
[8] = target: Rap guanine nucleotide exchange factor 4 (Homo sapiens) (UniProt Q8WZA2); assay: Confirmatory qHTS for agonist of cAMP-regulated guanine nucleotide exchange factor 4 (EPAC2) (AID 1645884); conditions: EPAC2 GEF activity, Rap1B-BODIPY-GDP fluorescence, percent relative to cAMP agonist control; series mostly up to 154 µM;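 further: nucleotide exchange releases bodipy-GDP from Rap1 and this lowers its fluorescence; on the % scale 0 is the no-effect control and ±100 the full control effect; nearly all actives have a fitted effect of over 65% in size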
Sequence of Rap guanine nucleotide exchange factor 4 (Homo sapiens) (Q8WZA2 whole entry, looked up): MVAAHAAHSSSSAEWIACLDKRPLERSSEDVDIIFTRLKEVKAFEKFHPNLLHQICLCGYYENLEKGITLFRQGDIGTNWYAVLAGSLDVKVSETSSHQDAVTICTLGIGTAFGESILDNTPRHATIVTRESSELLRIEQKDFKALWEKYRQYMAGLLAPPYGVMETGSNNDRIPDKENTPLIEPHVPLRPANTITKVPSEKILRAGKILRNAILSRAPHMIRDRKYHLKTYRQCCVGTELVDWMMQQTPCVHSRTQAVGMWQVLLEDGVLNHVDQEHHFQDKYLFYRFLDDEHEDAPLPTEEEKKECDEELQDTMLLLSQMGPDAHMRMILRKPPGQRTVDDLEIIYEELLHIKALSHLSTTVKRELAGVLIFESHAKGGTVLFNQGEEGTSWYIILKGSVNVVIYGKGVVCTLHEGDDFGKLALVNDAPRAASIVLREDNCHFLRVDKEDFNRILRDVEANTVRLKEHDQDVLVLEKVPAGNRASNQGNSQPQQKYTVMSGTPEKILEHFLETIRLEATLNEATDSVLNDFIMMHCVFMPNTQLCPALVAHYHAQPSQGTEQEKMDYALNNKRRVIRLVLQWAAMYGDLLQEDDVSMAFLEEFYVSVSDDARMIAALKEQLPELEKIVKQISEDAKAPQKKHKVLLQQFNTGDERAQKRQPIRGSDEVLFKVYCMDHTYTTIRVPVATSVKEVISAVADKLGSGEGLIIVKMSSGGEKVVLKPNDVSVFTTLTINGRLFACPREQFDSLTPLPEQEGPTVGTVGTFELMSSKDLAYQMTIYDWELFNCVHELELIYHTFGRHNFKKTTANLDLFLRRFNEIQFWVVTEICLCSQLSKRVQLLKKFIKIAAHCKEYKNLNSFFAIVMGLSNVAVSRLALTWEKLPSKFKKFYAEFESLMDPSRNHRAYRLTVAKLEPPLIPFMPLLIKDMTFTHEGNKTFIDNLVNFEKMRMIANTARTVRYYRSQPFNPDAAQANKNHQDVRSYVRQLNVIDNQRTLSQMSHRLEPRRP

[9] = target: Rap guanine nucleotide exchange factor 4 (Homo sapiens) (UniProt Q8WZA2); assay: Confirmatory qHTS for antagonist of cAMP-regulated guanine nucleotide exchange factor 4 (EPAC2) (AID 1645885); conditions: EPAC2 Rap1B-BODIPY-GDP exchange fluorescence, biochemical; series mostly up to 114 µM; further: on the % scale 0 is the no-effect control and ±100 the full control effect; nearly all actives have a fitted effect of over 25% in size
[10] = target: Rap guanine nucleotide exchange factor 3 (Homo sapiens) (UniProt O95398); assay: Counterscreen qHTS for agonist of cAMP-regulated guanine nucleotide exchange factor 3 (EPAC1) (AID 1645889); conditions: EPAC1 Rap1B-BODIPY-GDP exchange, fluorescence; series mostly up to 154 µM; further: % of control where 0% means no effect; nearly all actives have a fitted effect of over 40% in size
Method in brief: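 Rap1B-BODIPY-GDP 250 nM + GDP 50 uM; cpds 7-pt, final 9.74 nM–152 uM (activator mode) or from 7.32 nM upwards (inhibitor mode); RT; FI 480/540 nm at 5 and 30 min, then ± cAMP, reread.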

[11] = target: Cytochrome P450 2C19 (Homo sapiens) (UniProt P33261); assay: qHTS Assay for Inhibitors and Substrates of Cytochrome P450 2C19 (AID 899); conditions: recombinant CYP2C19, luciferin-H EGE luminescence; series mostly up to 57.1 µM; further: on the % scale 0 is the no-effect control and ±100 the full control effect; nearly all actives have a fitted effect of over 60% in size
Sequence of Cytochrome P450 2C19 (Homo sapiens) (P33261 whole entry, looked up): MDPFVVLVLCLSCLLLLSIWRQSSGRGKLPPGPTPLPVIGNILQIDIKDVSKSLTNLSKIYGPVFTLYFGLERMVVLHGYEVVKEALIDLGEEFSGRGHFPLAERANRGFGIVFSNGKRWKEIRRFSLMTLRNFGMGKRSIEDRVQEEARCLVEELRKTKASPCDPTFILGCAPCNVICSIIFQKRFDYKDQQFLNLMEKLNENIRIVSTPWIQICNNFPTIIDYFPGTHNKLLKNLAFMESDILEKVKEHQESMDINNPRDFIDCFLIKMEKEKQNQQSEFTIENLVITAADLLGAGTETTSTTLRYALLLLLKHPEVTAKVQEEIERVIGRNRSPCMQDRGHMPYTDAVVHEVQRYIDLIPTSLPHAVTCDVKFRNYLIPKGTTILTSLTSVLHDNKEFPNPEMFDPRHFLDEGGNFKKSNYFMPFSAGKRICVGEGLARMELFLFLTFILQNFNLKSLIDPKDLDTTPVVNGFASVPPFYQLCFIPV
Method in brief: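 Reactions contain 5nM enzyme, 10uM Luciferin-H EGE (KM) and 50mM KPO4; compound preincubates 10 min at 37C, NADPH regeneration starts turnover for 60 min. Luminescence after detection reagent gives activity.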

CN1C(=O)CCC1c1cccnc1 (stereo unspecified)
inactive: outcome [1] | outcome [2] | Potency [3] | Potency [4] | Potency [5]

CN1C2CC(OC(=O)C(CO)c3ccccc3)CC1C1OC12 (stereo unspecified)
inactive: Potency [6] | outcome [7] | activation [8] 2.48% [at 17.1 µM] | activity change, negative = inhibition [9] -4.32% [at 12.7 µM] | activation [10] 0.0134% [at 30.8 µM]

NCCC(=O)NCCc1cnc[nH]1
inactive: Potency [11]

Source: PubChem BioAssay (NCATS)
